{
  "source": "PubChem BioAssay AID463173",
  "about": "(ICCB-Longwood Screening Facility, Harvard Medical School, 2010)",
  "note": "Among all 52,000 compounds or so, about 1,700 (3.3%) were called active. The full list was thinned out, with actives kept by preference. Unmarked numbers belong to inactive results. Rule as the data show it: active = survival mostly below about 52% (no sharp cut-off); inactive = mostly above about 56%.",
  "data": [
    {"tested_on": "Wild type", "assay": "growth inhibition of S. aureus wild type versus tarO mutant, primary screen, teichoic acid synthesis inhibitors, RN4220, OD600 (AID 463173)", "settings": "S. aureus RN4220 wild type/DeltatarO growth, OD600, 18 h, stronger effect = lower value, screened at 18.75 µg/mL (by protocol)", "values": [
      {"smiles": "CCOC(=O)c1c(NC(=O)/C=C/c2ccc(OCC)cc2)sc2c1CCCC2", "survival": "78%"},
      {"smiles": "CCCCN(C)CC(O)Cn1cc(/C=C/C(=O)c2ccc(OCC)cc2)c2ccccc21", "note": "(centres undefined)", "survival": "21% (active)"},
      {"smiles": "Cc1ccc(Nc2c(-c3ccc(C)cc3)nc3ccc(C)cn23)cc1", "survival": "121%"},
      {"smiles": "COc1ccc(C)cc1NCc1nnc2n1CCCCC2", "survival": "-3% (active)"},
      {"smiles": "Cc1ccc2c(c1)N(C(=O)Nc1cccc(C)c1C)CCO2", "survival": "89%"},
      {"smiles": "CCCn1c(N2CCN(Cc3ccc(Cl)cc3)CC2)nc2ccccc21", "survival": "123%"},
      {"smiles": "O=C(NC1CCCCC1)c1ccc(Cn2c(SCc3ccc(F)cc3)nc3cccnc32)cc1", "survival": "0% (active)"},
      {"smiles": "Cc1cc2c(cc(C(=O)OC(C(=O)NCC3CCCO3)C(C)C)n2C)o1", "note": "(centres undefined)", "survival": "120%"},
      {"smiles": "COc1ccc(-c2nc3ccccc3n3c(-c4cccc(C)c4)c4c(=O)n(C)c(=O)n(C)c4c23)cc1OC", "survival": "77%"},
      {"smiles": "Cc1ccc(N2CC(NC(=O)CCc3ccccc3)CC2=O)cc1", "note": "(centres undefined)", "survival": "-3% (active)"},
      {"smiles": "CC(=O)c1cccc(Nc2ccc3cc(S(=O)(=O)N4CCCC4)ccc3n2)c1", "survival": "73%"},
      {"smiles": "Cc1oc2ncn(C)c(=O)c2c1C(=O)N1CCN(c2cccc(C(F)(F)F)c2)CC1", "survival": "82%"},
      {"smiles": "O=C(Cc1ccc(Cl)cc1)NCCc1csc2nc(-c3ccccc3F)nn12", "survival": "69%"},
      {"smiles": "Cc1ccc(CN2c3ccccc3-c3nc(SCC(=O)NCCc4ccccc4)ncc3S2(=O)=O)cc1", "survival": "14% (active)"},
      {"smiles": "CCCC(=O)Nc1ccc(Cl)c(NC(=O)c2cccnc2Cl)c1", "survival": "114%"},
      {"smiles": "COc1ccc(C2=C(Nc3ccc(C)c(C)c3)c3ccccc3C2=O)cc1", "survival": "90%"},
      {"smiles": "CCC(=O)N1CCc2cc(S(=O)(=O)NC(C(=O)NCCc3ccccc3)C(C)C)ccc21", "note": "(centres undefined)", "survival": "83%"},
      {"smiles": "Cc1ccc(S(=O)(=O)Nc2cccc(-c3ccc(N4CCC(C)CC4)nn3)c2)s1", "survival": "-3% (active)"},
      {"smiles": "CCCNC(=O)CCCN1C(=O)CCn2nc(-c3cccn3C)cc21", "survival": "71%"},
      {"smiles": "O=C(CCc1nc2cccnc2n1Cc1cccs1)Nc1cccc(C(F)(F)F)c1", "survival": "79%"},
      {"smiles": "Cc1ccc(-c2nn(-c3ccccc3)c3c2cnc2ccccc23)cc1C", "survival": "68%"},
      {"smiles": "CCOc1ccc(CNC(=O)CSc2c3c(nc4ccc(Cl)cc24)CCCC3)cc1", "survival": "84%"},
      {"smiles": "O=C(c1cccs1)c1cn(CCOc2ccccc2F)c2ccccc12", "survival": "75%"},
      {"smiles": "COc1ccc(CCC(=O)NCc2ccc3c(c2)CCN3C(=O)c2ccc(Cl)cc2)cc1", "survival": "80%"},
      {"smiles": "O=C(CSc1nc(-c2ccccc2)cn1-c1ccccc1)Nc1ccccc1", "survival": "68%"},
      {"smiles": "Cc1c(Cl)cccc1NC(=O)CCOc1ccccc1", "survival": "145%"},
      {"smiles": "CCN(C(=O)CCc1nc(-c2ccc(C)cc2)no1)c1cccc(Cl)c1", "survival": "-1% (active)"},
      {"smiles": "COc1cccc(CNC(=O)c2ccc(NC(=O)N3CCCCc4ccccc43)cc2)c1OC", "survival": "73%"},
      {"smiles": "CCS(=O)(=O)N1CCc2cc(C(=O)Nc3ccc(OC)cc3OC)ccc21", "survival": "88%"},
      {"smiles": "CC(=O)Nc1nonc1-c1nc2ccccc2n1Cc1ccccc1Br", "survival": "97%"},
      {"smiles": "CCOC(=O)C1CCN(C(=O)c2ccc(-n3ccc4ccccc43)s2)CC1", "survival": "71%"},
      {"smiles": "Cc1ccc(-c2noc(CNC(=O)COc3cc(C)c(Br)c(C)c3)n2)cc1", "survival": "89%"},
      {"smiles": "COC(=O)c1ccc(NC(=O)NC(C)c2c(-n3cccc3)sc(C)c2C)cc1", "note": "(centres undefined)", "survival": "89%"},
      {"smiles": "COc1ccc(C(C)C)cc1S(=O)(=O)N1CC(C)OC(C)C1", "note": "(centres undefined)", "survival": "109%"},
      {"smiles": "COc1ccccc1C1Nc2ccccc2-n2c(-c3ccccc3)c3c(=O)n(C)c(=O)n(C)c3c21", "note": "(centres undefined)", "survival": "65%"},
      {"smiles": "Cc1sc(NC(=O)COc2ccc(C(C)(C)C)cc2)c(C(=O)OC(C)C)c1C", "survival": "10% (active)"},
      {"smiles": "CCC(=O)Nc1ccc(CC)cc1-c1nc2ccccc2n(CC(=O)c2ccc(OC)cc2)c1=O", "survival": "74%"},
      {"smiles": "Cc1ccc(CNc2nc3ccccc3c3nc(-c4cccc(C)c4)nn23)cc1", "survival": "26%"},
      {"smiles": "CCCn1c2ccccc2c2cnn(CC(=O)NCC3CCN(Cc4ccc(F)cc4)CC3)c(=O)c21", "survival": "74%"},
      {"smiles": "CCOCN(C(=O)Cn1c(CC(C)C)nc2ccccc21)c1c(C)cccc1CC", "survival": "5% (active)"},
      {"smiles": "COc1cccc(-c2ncnn2-c2sc3c(c2C#N)CCCCC3)c1OC", "survival": "72%"},
      {"smiles": "CN(C)c1ccc(/C=C/c2nc(-c3ccccc3O)n(-c3ccccc3)n2)cc1", "survival": "46%"},
      {"smiles": "C/C=C/C(=O)Nc1ccc(Cl)c(Cl)c1", "survival": "108%"},
      {"smiles": "CCN(c1ccccc1)S(=O)(=O)c1cc(C(=O)Nc2ccc(Br)cc2)ccc1F", "survival": "1% (active)"},
      {"smiles": "Cc1ccc(Cl)cc1-n1ncc2c(NCc3ccc(F)cc3)ncnc21", "survival": "73%"},
      {"smiles": "Cc1nn(-c2ccccc2)c(-n2cccc2)c1C(=O)NCc1ccccc1Cl", "survival": "1% (active)"},
      {"smiles": "CCN(C(=O)Cc1nc(-c2ccc(OC)cc2)no1)c1cccc(Cl)c1", "survival": "84%"},
      {"smiles": "Cc1ccc(CNC(=O)CSc2nc3ccccc3nc2Cc2ccc(C)cc2)cc1", "survival": "78%"},
      {"smiles": "O=C(Nc1ccccc1)N1CCN(C(=O)c2nsc3ccccc23)CC1", "survival": "85%"},
      {"smiles": "CCN(CC)CCNC(=O)c1ccc2c(c1)sc1nc(-c3ccc(F)cc3)cn12", "survival": "27%"},
      {"smiles": "COc1ccc(-c2cc(C(F)(F)F)nc(S(C)(=O)=O)n2)cc1", "survival": "98%"},
      {"smiles": "Cc1oc2ncn(CC(C)C)c(=O)c2c1C(=O)Nc1cccc(C(F)(F)F)c1", "survival": "-3% (active)"},
      {"smiles": "Cn1c(=O)c2c(-c3ccc(Cl)cc3)ccnc2n(C)c1=O", "survival": "68%"},
      {"smiles": "Cc1cccn2c(=O)c(C(=O)N3CCN(c4ccc(Cl)cc4)CC3)cnc12", "survival": "87%"},
      {"smiles": "COC(=O)c1ccc(OC)c(CN2CCCN(Cc3ccc(C)cc3)S2(=O)=O)c1", "survival": "-3% (active)"},
      {"smiles": "CCc1ccccc1Nc1nn2c(=O)c3ccc(C(=O)NCc4ccc(C)cc4)cc3nc2s1", "survival": "92%"},
      {"smiles": "CCc1ccc(N2CC(c3nnc(NC(=O)c4ccco4)s3)CC2=O)cc1", "note": "(centres undefined)", "survival": "78%"},
      {"smiles": "COC(=O)c1ccc(-n2nnc(-c3nsc(NC(=O)c4ccc(Cl)cc4)n3)c2C)cc1", "survival": "79%"},
      {"smiles": "COc1ccc(C2C=C(c3ccc(Cl)cc3)Nc3nc(-c4ccc(Cl)cc4)nn32)cc1", "note": "(centres undefined)", "survival": "88%"},
      {"smiles": "Cc1ccc(C(=O)CSc2nc(-c3ccccc3)nc3c2CCCC3)cc1", "survival": "55%"},
      {"smiles": "O=C(COc1ccccc1Cl)N(Cc1ccco1)Cc1ccco1", "survival": "81%"},
      {"smiles": "CCc1ccc(S(=O)(=O)NCc2cccn2Cc2cccc(C)c2)cc1", "survival": "71%"},
      {"smiles": "COc1ccc(N2CCN(Cc3nnc(-c4ccc5c(c4)OCO5)o3)CC2)cc1", "survival": "81%"},
      {"smiles": "Cc1ccc(-c2noc(CN(C(=O)c3ccc(C(C)(C)C)cc3)C(C)C)n2)cc1", "survival": "-1% (active)"},
      {"smiles": "CCC(=O)N1c2ccc(S(=O)(=O)CCC(=O)NCc3cccc(OC)c3)cc2CC1C", "note": "(centres undefined)", "survival": "82%"},
      {"smiles": "CCN(C(=O)c1cc2c(=O)oc3ccccc3c2s1)c1cccc(C(F)(F)F)c1", "survival": "131%"},
      {"smiles": "COc1ccc(OC)c(C2c3c(-c4ccc(Br)cc4)n[nH]c3C(=O)N2c2ccc(Cl)cc2)c1", "note": "(centres undefined)", "survival": "77%"},
      {"smiles": "CC(C)(C)NC(=O)c1oc2ccccc2c1NC(=O)c1ccc(F)cc1", "survival": "73%"},
      {"smiles": "COc1ccc(NC(=O)c2cc3c(=O)n(Cc4cccnc4)ccc3nc2C)cc1Cl", "survival": "124%"},
      {"smiles": "Fc1ccc(-n2ncc3c(NCCC4=CCCCC4)ncnc32)cc1", "survival": "59%"},
      {"smiles": "CCn1c(=O)c2cc(C(=O)N(CC(C)C)CC(C)C)sc2c2ccccc21", "survival": "-1% (active)"},
      {"smiles": "COc1ccc(C(=O)/C=C/c2cn(CC(O)CN(CC(C)C)CC(C)C)c3ccccc23)cc1OC", "note": "(centres undefined)", "survival": "60%"},
      {"smiles": "CC1CCN(C(=O)c2cccc(Cl)c2)CC1", "survival": "112%"},
      {"smiles": "O=C(COc1ccccc1)NCc1ccc2c(c1)CCN2C(=O)c1ccc(Cl)cc1", "survival": "82%"},
      {"smiles": "CC(C)(C)NC(=O)CCSc1nc(-c2ccc3c(c2)OCO3)cc(C(F)(F)F)n1", "survival": "4% (active)"},
      {"smiles": "Cc1cc(C(=O)c2cccs2)c(N)s1", "survival": "90%"},
      {"smiles": "CCN(C(=O)Cn1nc(Cc2cccnc2)c2ccccc2c1=O)c1cc(C)ccc1C", "survival": "83%"},
      {"smiles": "COC(=O)c1cc(S(=O)(=O)N2CCN(c3cccc(C)c3)C(C)C2)c[nH]1", "note": "(centres undefined)", "survival": "98%"},
      {"smiles": "CCOc1ccc(CNC(=O)CCS(=O)(=O)c2cc3c4c(c2)CCN4C(=O)CC3)cc1", "survival": "71%"},
      {"smiles": "CC(=O)N1CCc2c(sc3c2c(=O)n(CCc2ccccc2)c(=O)n3Cc2ccc(Cl)cc2)C1", "survival": "65%"},
      {"smiles": "CC1CCN(C(=O)Cn2cc(SCC(=O)NCc3ccc(F)cc3)c3ccccc32)CC1", "survival": "89%"},
      {"smiles": "Cc1ccn2c(Nc3ccccc3C)c(-c3ccccn3)nc2c1", "survival": "24% (active)"},
      {"smiles": "Cc1nc2c(C(=O)NCCc3ccccc3)c[nH]n2c(=O)c1Cc1ccc(F)cc1Cl", "survival": "-15% (active)"},
      {"smiles": "CCCCNC(=O)CCn1c(=O)c2ccccc2n(Cc2cccc(Cl)c2)c1=O", "survival": "94%"},
      {"smiles": "O=C(NCCc1ccccc1)c1ccc2c(c1)N(Cc1ccc(F)cc1Cl)C(=O)CS2", "survival": "67%"},
      {"smiles": "CCCC(=O)Nc1cccc(-c2cn3c(C)csc3n2)c1", "survival": "-6% (active)"},
      {"smiles": "CCOC(=O)CNC(=O)CC(c1cc(OC)c(OC)c(OC)c1)N1Cc2ccccc2C1=O", "note": "(centres undefined)", "survival": "60%"},
      {"smiles": "Cc1ccc(C(=O)CSc2nc3cc(C(=O)NC4CCCC4)ccc3c(=O)n2CC2CCCO2)c(C)c1", "note": "(centres undefined)", "survival": "63%"},
      {"smiles": "COc1ccc(-c2cc(C(=O)O)n(Cc3ccccc3)n2)cc1", "survival": "63%"}
    ]}
  ]
}
